Data: article PMC4336329 (PLoS ONE, 2015)
Out of some 310,000 compounds screened, about 2,200 (0.71%) showed an effect of 50% or more. The effect is printed as a negative number. The sample as a whole holds a higher share of strong results than the screen did.

Molecular target: human ether-à-go-go-related gene (hERG) potassium channel (human, UniProt Q12809)
Assay: primary screen, population patch clamp on CHO cells stably expressing hERG; higher = less effect of the substance

Sequence of human ether-à-go-go-related gene (hERG) potassium channel (Q12809 whole entry, looked up): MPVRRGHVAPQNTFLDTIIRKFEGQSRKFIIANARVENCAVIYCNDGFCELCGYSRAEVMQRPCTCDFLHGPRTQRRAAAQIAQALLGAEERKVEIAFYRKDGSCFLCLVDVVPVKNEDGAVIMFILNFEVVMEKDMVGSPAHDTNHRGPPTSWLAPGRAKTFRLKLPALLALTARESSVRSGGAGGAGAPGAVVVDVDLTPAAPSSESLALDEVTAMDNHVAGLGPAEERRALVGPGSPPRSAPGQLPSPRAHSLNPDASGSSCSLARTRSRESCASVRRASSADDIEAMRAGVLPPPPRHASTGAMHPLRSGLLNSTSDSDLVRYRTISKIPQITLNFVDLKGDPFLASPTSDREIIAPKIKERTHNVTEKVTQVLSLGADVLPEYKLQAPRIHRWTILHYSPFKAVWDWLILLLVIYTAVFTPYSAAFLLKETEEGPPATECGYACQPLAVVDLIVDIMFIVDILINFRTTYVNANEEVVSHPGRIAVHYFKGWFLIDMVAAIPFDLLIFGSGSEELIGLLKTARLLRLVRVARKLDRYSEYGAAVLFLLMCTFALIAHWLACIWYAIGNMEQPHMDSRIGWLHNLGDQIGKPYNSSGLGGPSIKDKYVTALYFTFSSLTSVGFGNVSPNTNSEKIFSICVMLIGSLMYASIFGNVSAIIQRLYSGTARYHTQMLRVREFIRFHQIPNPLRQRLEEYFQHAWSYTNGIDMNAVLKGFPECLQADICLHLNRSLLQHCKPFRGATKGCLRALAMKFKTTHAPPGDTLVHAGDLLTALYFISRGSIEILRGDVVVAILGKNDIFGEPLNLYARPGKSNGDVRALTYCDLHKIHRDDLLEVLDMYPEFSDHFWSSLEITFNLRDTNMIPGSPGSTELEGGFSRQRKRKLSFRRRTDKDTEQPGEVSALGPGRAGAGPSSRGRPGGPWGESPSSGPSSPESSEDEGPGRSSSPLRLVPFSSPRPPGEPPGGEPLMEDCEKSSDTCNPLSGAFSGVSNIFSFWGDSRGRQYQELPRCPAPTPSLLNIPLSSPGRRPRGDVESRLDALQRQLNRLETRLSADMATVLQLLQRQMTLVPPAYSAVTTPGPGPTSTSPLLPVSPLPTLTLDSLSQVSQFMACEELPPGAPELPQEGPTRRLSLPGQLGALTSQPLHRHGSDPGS

| SMILES | hERG current change (%, negative = inhibition) at 1uM [%] |
| --- | --- |
| Cc1cccnc1NC(=O)Nc1cccc2ccccc12 | 0.589 |
| CCn1c(SCC(=O)N2CCCC2)nc2ccccc2c1=O | -7.76 |
| OC1(Cc2cc(-c3ccccc3)no2)CCN(CCCc2ccccc2)CC1 | -55.5 |
| CCCc1cc(=O)oc2cc(C)cc(OCC(=O)NCCCn3ccnc3)c12 | -66.7 |
| CC1CCCCN1CC(O)COc1ccc(OCC(O)CN2CCCCC2C)cc1 (centres unmarked) | 13.5 |
| CCN1CCN(c2nc(-c3ccccc3)nc3ccccc23)CC1 | -30.4 |
| NS(=O)(=O)c1ccc(CNC(=O)c2cc(-c3cccnc3)nc3ccccc23)cc1 | 14.6 |
| COc1ccc(S(C)(=O)=O)cc1S(C)(=O)=O | 12.3 |
| CC(C)C(=O)Nc1cccc(NC(=O)c2cccnc2)c1 | -1.01 |
| Cc1cc(C)nc(N2CCC(C(=O)NCc3ccccc3F)CC2)n1 | 1.75 |
| CCc1ccc(C(=O)NNc2cc(Cl)ccc2Cl)cc1 | 12.5 |
| COC(=O)CCCNS(=O)(=O)c1ccc2ccccc2c1 | 10.7 |
| C=C(C)CN1C(=O)c2ccccc2C1=O | 4.89 |
| COc1ccc(/C=N/NC(=O)c2ccoc2C)cc1CN1CCN(c2ccc(F)cc2)CC1 | -19.3 |
| N=c1c(C(=O)NC2CCCCC2)cc2c(=O)n3ccccc3nc2n1Cc1ccco1 | -59.1 |
| Cc1[nH]n(-c2ccc([N+](=O)[O-])cc2)c(=O)c1C=NCCN1CCN(C(=O)C(C)C)CC1 | -19.5 |
| CCN1/C(=C2\C(=O)N(c3ccccc3)N=C2C)C=Cc2cc(C)ccc21 | -1.41 |
| COc1ccc(C[C@H]2CN3C(=NC[C@@H]3Cc3ccc(O)cc3)N2C[C@H](C)NC(=O)CCC2CCCCC2)cc1 | -14.9 |
| Cc1cc(N2CCN(S(=O)(=O)c3ccc(Br)cc3)CC2)n2ncnc2n1 | -84.8 |
| COc1ccc(-c2[nH]ncc2CN2CCN(c3ccc(F)cc3)CC2)cc1 | -4.53 |
| Cc1cc(C)nc(/N=C(\N)Nc2ccc(SC(F)F)cc2)n1 | -52.9 |
| CCOC(=O)c1c(NC(=O)C2C3C=CC(C3)C2C(=O)O)sc2c1CC(C)(C)OC2 (centres unmarked) | 2.99 |

| SMILES | hERG current change (%, negative = inhibition) at 1uM [%] |
| --- | --- |
| CCOC(=O)Nc1nc(C)c(C(=O)N(C)C)s1 | -1.49 |
| COc1cc(C(CCN2CCOCC2)c2c(OC)cc(OC)c3c(C)cc(=O)oc23)cc(OC)c1OC (centres unmarked) | -70.3 |
| COc1ccc(C2=NS(=O)(=O)N(C)C(C(=O)N3CCC(C(N)=O)CC3)=C2)cc1 | -8.49 |
| COc1ccc(C(=O)N2CCC(C(=O)c3c(C)cc(C)cc3C)CC2)cc1 | -8.27 |
| CCCNC(=O)C(Cc1ccc(F)cc1)NC(=O)c1ccc(C#N)cc1 (centres unmarked) | -17.5 |
| COc1cc(NC(=O)CN(C)C2CCCCC2)c(C)cc1[N+](=O)[O-] | 6.09 |
| CCCN(CCC)CCCNC(=O)c1cn(CC)c2ccc(S(=O)(=O)N(C)C3CCCCC3)cc2c1=O | -46.1 |
| CCN(CC)CCOc1nnc(-c2ccc(OC)cc2)c2ccccc12 | -25.1 |
| CC(C)CN1CCN(Cc2cccn2-c2ccccn2)CC1CCO (centres unmarked) | -18.8 |
| CCNc1nc(N2CCCC2)nc(N2CCCC2)n1 | 0.687 |
| Cc1c(O)ccc2c(CN3CCN(C/C=C/c4ccccc4)CC3)cc(=O)oc12 | -36.2 |
| COc1ccc(/C=C/CN2CCC(CO)(Cc3ccccc3Cl)CC2)cc1 | -61.9 |
| CCNCCC(CCC(C)C)c1ccc2c(c1)OCO2 (centres unmarked) | -64.3 |
| Cc1ccc2sc(NNC(=O)C3COc4ccccc4O3)nc2c1C (centres unmarked) | 9.9 |
| O=C(Nc1ccccc1SCC1CSc2nc3ccccc3c(=O)n21)c1ccccc1Cl (centres unmarked) | -53.2 |
| Cc1ccccc1N1CCN(Cc2nc(Cc3ccccc3)no2)CC1 | 8.68 |
| COC(=O)c1[nH]c2ccccc2c1NC(=O)CN1CCN(C/C=C/c2ccccc2)CC1 | -84.4 |
| COc1cccc(C(=O)NC2CC3CCC(C2)N3Cc2ccccc2)c1 (centres unmarked) | -2.53 |
| CC(C)C[C@@H](COc1ccccc1)N1CCN(Cc2ccccc2)CCC1=O | -4.6 |
| COc1cc(C(=S)N2CCC(Cc3ccccc3)CC2)ccc1OCC(N)=O | 3.73 |
| Cc1ccc(-n2cc(CN3CCC(CO)(Cc4cccc(C(F)(F)F)c4)CC3)cn2)cc1 | -64.3 |
| Cc1ccc(S(=O)(=O)N(CC(=O)NCc2ccncc2)Cc2ccccc2F)cc1 | -53.2 |

| SMILES | hERG current change (%, negative = inhibition) at 1uM [%] |
| --- | --- |
| COc1ccccc1NC(=O)c1nc[nH]c1C(=O)Nc1ccccc1OC | 22.2 |
| Cn1c(=O)[nH]c(=O)c2c1nc(N1CCN(Cc3ccccc3)CC1)n2CCCc1ccccc1 | -22 |
| COc1cc(SC#N)ccc1N=Cc1c(C)[nH]n(-c2cccc3ccccc23)c1=O | 13.4 |
| Cc1nc(COc2ccc(C(=O)NCc3ccccc3CN3CCCCC3)cc2)cs1 | -10.6 |
| CN(C)CCNc1oc(COc2cccc(Cl)c2)nc1C#N | -4.66 |
| CN1CCN(c2nc(-c3ccc(Cl)cc3Cl)nc3ccccc23)CC1 | -58.1 |
| Cc1ccc2nc(N(CCN(C)C)C(=O)C3=COCCO3)sc2c1.Cl | -5.32 |
| CCOc1ccc(S(=O)(=O)N/N=C(\C)c2ccc(Cl)c(Cl)c2Cl)cc1 | 12.1 |
| COc1ccc(C2c3ccc(O)cc3Oc3ncn(Cc4ccco4)c(=N)c32)cc1OC (centres unmarked) | -75.9 |
| CCOc1ccc(CCNC(=O)CCc2nnc3ccc(N4CCOCC4)nn23)cc1OCC | 7.73 |
| COCCNC(=S)N(Cc1cccs1)Cc1cc2cccc(C)c2[nH]c1=O | 15.9 |
| CCOc1cc(N2CCOCC2)c(OCC)cc1NCC(=O)N1CCN(Cc2ccccc2)CC1.Cl | 9.92 |
| COc1ccc(C2c3ccc(O)cc3Oc3ncn4nc(-c5ccncc5)nc4c32)cc1OC (centres unmarked) | -0.788 |
| CC(CCc1ccc(O)cc1)NCc1ccc(Br)cc1 (centres unmarked) | -66.8 |
| COc1ccc(OC)c(CN2CCC(CO)(CCOc3ccccc3)CC2)c1 | -30 |
| C/C(=N/NC(=O)c1ccc2c(c1)OCO2)c1cccc(NC(=O)C(C)(C)C)c1 | 9.89 |
| Cc1ccc(-c2nc3ccccc3c(=O)n2-c2ncccc2C)cc1 | 0.712 |
| COc1cc(OC)cc(C(=O)NCC(=O)OC2CCCCC2=O)c1 (centres unmarked) | -1.67 |
| CN(C)C(=O)c1cc(C(=O)c2ccc(F)cc2C(F)(F)F)c[nH]1 | 14.3 |
| COC(=O)c1c(NC(=O)CN2C(=O)C(=O)N(CC(C)C)C2=O)sc(C)c1C | 9.77 |
| CN(C)S(=O)(=O)c1ccc(C(=O)NCC(C)(C)CN=C2NS(=O)(=O)c3ccccc32)cc1 | 1.35 |
| Cc1ccc(C(=O)N/C(=C\c2ccc(C(C)C)cc2)C(=O)NCCCN2CCOCC2)cc1 | -61.4 |

| SMILES | hERG current change (%, negative = inhibition) at 1uM [%] |
| --- | --- |
| C/C(=N\NC(=O)CNC(=O)C(c1ccccc1)c1ccccc1)c1ccc(C(C)(C)C)cc1 | 2.98 |
| O=C(Cn1cnc2ccccc21)Nc1ccc(F)c(F)c1 | 3.75 |
| CCCc1c(C(=O)N/N=C/c2cccnc2)nnn1-c1nonc1N | 16.6 |
| COc1ccc(Nc2ncnc3ccccc23)c(OC)c1.Cl | -0.118 |
| O=C(CCN1CCOCC1)Nc1ccc(Br)cc1C(=O)c1ccccc1 | -0.737 |
| CN(C)CCCN(C(=O)COc1ccc(Cl)cc1)c1nc2c(F)cccc2s1.Cl | -16.9 |
| O=C1NC(=Nc2cccc([N+](=O)[O-])c2)SC1(CO)CO | 2.12 |
| CC[C@@]12C(=O)N(c3cccc(Br)c3)C(=O)N1[C@H](c1ccc(Cl)cc1)[C@@H]1C(=O)N(C3CCCCC3)C(=O)[C@@H]12 | 6.83 |
| O=C1CCN(CCCc2ccccc2)CCN1[C@H](CO)Cc1ccccc1 | -12 |
| CCOC(=O)c1c(CN(CC)CC)n(-c2ccccc2)c2ccc(O)cc12 | -45.6 |
| CCc1ccc(CN(C)C(=O)C2CCC(=O)N(CCc3ccc(OC)cc3)C2)nc1 (centres unmarked) | -57.9 |
| CCOC(=O)c1sc(=S)n(-c2ccccc2)c1N(C(C)=O)C(C)=O | 15.5 |
| N=c1c(S(=O)(=O)c2ccc(Br)cc2)cc2c(=O)n3ccccc3nc2n1Cc1ccco1 | 15.4 |
| COCCNc1c2c(nc3c(-c4ccccc4)c(C)nn13)CCCC2 | 5.77 |
| COc1cccc(CN2CCC(N(CCc3ccccc3)Cc3ccccc3)CC2)c1OC.O=C(O)C(=O)O | 0.877 |
| Fc1cccc(CCN2CCNC[C@@H]2CC2CCCCC2)c1 | 1.12 |
| CCOCCCN(C)C1CCN(C(=O)c2oc3ccccc3c2NC(=O)Cc2cccc([N+](=O)[O-])c2)CC1 | -83.8 |
| COC(=O)c1[nH]c2ccc(C)cc2c1NC(=O)C(C)N1CCN(C2CCCCC2)CC1 (centres unmarked) | -81 |
| Cl.OC(COc1ccccc1)CN1C2=NCCCN2c2ccccc21 (centres unmarked) | -54.6 |
| CCCCOC(=O)c1ccc(NC(=O)/C=C/c2cccs2)cc1 | 1.76 |
